# FLuc counter: inhibits or activates purified firefly luciferase, miR-21 counter-screen. P08659. purified FLuc, Km substrates, luminescence inhibition. AID 588342. 360,000 tested, 6.9% active. Potency, µM (series often up to 57.5 µM), usual class: inhibitors; further: nearly all actives have a fitted effect of over 55% in size
# Target sequence (P08659 whole entry, looked up): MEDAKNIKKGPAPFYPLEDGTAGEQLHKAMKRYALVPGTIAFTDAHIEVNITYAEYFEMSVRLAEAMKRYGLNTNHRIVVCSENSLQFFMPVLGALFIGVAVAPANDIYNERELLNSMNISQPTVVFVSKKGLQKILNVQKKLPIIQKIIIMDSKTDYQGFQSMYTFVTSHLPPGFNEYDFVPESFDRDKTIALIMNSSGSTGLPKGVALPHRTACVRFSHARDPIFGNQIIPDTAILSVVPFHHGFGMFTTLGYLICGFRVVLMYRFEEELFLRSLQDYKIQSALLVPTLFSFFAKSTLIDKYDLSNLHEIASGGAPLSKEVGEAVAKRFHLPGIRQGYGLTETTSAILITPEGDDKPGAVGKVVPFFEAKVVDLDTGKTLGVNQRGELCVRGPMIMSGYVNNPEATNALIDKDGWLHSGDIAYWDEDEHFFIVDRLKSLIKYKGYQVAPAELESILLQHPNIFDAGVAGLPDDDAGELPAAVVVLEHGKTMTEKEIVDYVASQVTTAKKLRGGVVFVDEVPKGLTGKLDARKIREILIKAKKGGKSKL
#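 Purified P. pyralis luciferase (10nM final) with 10uM D-luciferin and 10uM ATP (Km levels) in 50mM Tris acetate pH 7.5, 10mM Mg acetate, 0.01% Tween-20, 0.05% BSA; qHTS 6-point titration, ~60 µM downward; luminescence read.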
# Rab9 promoter act: Rab9 promoter activation; 320,000 tested, 2.8% active; Huh7 Rab9 promoter-luciferase reporter, luminescence, 24 h; Potency, µM (series often up to 9.22 µM), actives largely listed as activators; further: nearly all actives have a fitted effect of over 60% in size
#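 Measured in stably transfected Huh7 cells bearing a Rab9 promoter–luciferase construct: 24 h compound treatment at 37 °C, followed by luminescence detection.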
# ELG1 repair inh: inhibitors of ELG1-dependent DNA repair in HEK293T cells; HEK293T ELG1-luciferase reporter, luminescence, 16 h; DNA damage induced by 5-fluorouridine; Potency, µM (doses to about 46.1 µM), actives largely listed as inhibitors; 330,000 tested, 2.3% active; AID 504467; further: nearly all actives have a fitted effect of over 55% in size
#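 5-Fluorouridine DNA damage + compound/DMSO, 2,000 cells/well, 16 h, 37 °C/5% CO2. ONE-Glo, 30 min RT, luminescence. Readout = decrease in reporter signal.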
# ELG1 genotox: induces genotoxicity in HEK293T cells with luciferase-tagged ELG1 | HEK293T ELG1-luciferase reporter, luminescence, 16 h | Potency, µM (doses to about 46 µM), usual class: activators | AID 504466 | 330,000 tested, 1.3% active; further: nearly all actives have a fitted effect of over 60% in size
#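 Step 1: seed 2,000 HEK293T ELG1-luciferase cells per well. Step 2: add compound or DMSO, incubate 16 hr at 37 °C. Step 3: ONE-Glo, 30 min at room temperature, read luminescence.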
# NPC1 prom act: NPC1 promoter activation; Huh7 NPC1 promoter luciferase reporter, 24 h; Potency, µM (titrated, usually from 9.22 µM), actives largely listed as activators; 320,000 tested, 2.4% active; AID 485313; further: nearly all actives have a fitted effect of over 60% in size
#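 Stable NPC1-promoter luciferase Huh7 line; cpd (DMSO) 24 h, 37 °C, 5% CO2; Amplite luciferase reagent 10 min RT; luminescence readout. qHTS format.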
# SMN2 splice enh: SMN2 splice variant enhancement. HEK293 SMN2-luciferase splicing reporter, luminescence, 30-36 h. Potency, µM (highest dose often 46.1 µM), most hits filed as activators. 210,000 tested, 2.8% active. AID 1458; further: nearly all actives have a fitted effect of over 55% in size
#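 HEK293 cells carry an SMN2 […]–luciferase reporter in which exon 7 inclusion puts luciferase in frame. Cells were plated 10-12 h before compound addition, then incubated 30-36 h at 37C. ONE-Glo luminescence was read; sodium butyrate at 4.5 mM final served as control.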
# Numbers stand for hits; - = inactive; ? = inconclusive; . = not tested or not shown. Only some compounds are listed: those with a hit (about 9.2% of all), similar ones and a draw of the others. The call rests on the fitted dose curve; in most records, active means well fitted curve in the direction sought with a large enough effect; inconclusive means small, poorly fitted or top-dose-only effect, or another doubt; inactive means no such curve, though single readings can be large; an effect the other way counts as inactive or inconclusive.
SMILES,FLuc counter,Rab9 promoter act,ELG1 repair inh,ELG1 genotox,NPC1 prom act,SMN2 splice enh
Cc1ccc(-c2nn3c(C)nnc3c3ccccc23)cc1S(=O)(=O)NC(C)c1ccccc1 (stereo unspecified),-,-,?,-,-,-
C/C=C(\C)C(=O)OC(C)(C)[C@H]1Cc2cc3ccc(=O)oc3cc2O1,-,-,-,-,-,.
CC1(C)Cc2c(sc(N)c2C#N)C(C)(C)N1,-,-,-,-,-,.
Cn1cccc1/C=C1\Cc2ccccc2C1=O,6.7µM,?,?,?,-,?
Cc1cccc(C)c1NC(=O)Nc1ccc2c(c1)OCO2,-,-,-,-,-,-
O=C1OCCC1Sc1nnnn1-c1ccc(Cl)cc1 (stereo unspecified),11µM,-,-,-,-,.
COc1ccc(S(=O)(=O)Nc2cc(SCC(=O)O)c(O)c3ccccc23)cc1,?,-,16µM,-,-,.
O=S(=O)(Nc1cccc(-c2ccc(N3CCCCCC3)nn2)c1)c1ccc(C(F)(F)F)cc1,9.5µM,?,?,?,-,.
ClC1(Cl)CC1Cn1cnc2ccccc21 (stereo unspecified),-,-,-,-,-,-
Cc1ccc(N(C)S(=O)(=O)c2ccc3[nH]cc(C(=O)O)c(=O)c3c2)cc1C,-,.,.,.,.,-
CC(C)c1ccc(CNc2ccc3c(c2)ncn3C)cc1,15µM,3.5µM,?,-,3.2µM,.
CN(C)c1ccc(CNC(=O)[C@@]2(C)C=C[C@@H](Cc3ccccc3)N2C)cc1,.,.,.,.,.,-
Cc1ccc(CC(=O)Nc2ccc(C(=O)N3CCCCC3)cc2)cc1,-,-,-,-,-,.
O=C(Nc1ccc2ccccc2c1)c1ccc(Cl)cc1Cl,0.34µM,0.4µM,?,2.1µM,0.22µM,.
Cc1cc(NC(=O)c2ccc3c(c2)OCO3)no1,11µM,1.6µM,?,?,2.5µM,11µM
c1cncc(-c2nc(-c3ccc4c(c3)OCCO4)cs2)c1,1.7µM,0.56µM,?,?,0.89µM,.
CC1CCN(CC(=O)Nc2cccc(Cl)c2)CC1,-,-,-,-,-,-
CCc1nc2ccccc2[nH]1,-,-,-,-,-,-
C/C=C(\C)c1nnc(NC(=O)c2ccco2)s1,15µM,?,?,16µM,?,13µM
COc1ccc(NC(=O)O/N=C2/CCCc3ccc(OC)cc32)cc1,?,-,-,-,-,.
Oc1ccc(-c2cn3cc(C(F)(F)F)ccc3n2)cc1,0.675µM,0.501µM,?,2.06µM,0.794µM,0.891µM
O=Cc1c[nH]c2ccc(OCc3ccccc3)cc12,?,-,?,-,-,.
O=C(NNc1ccccc1F)c1ccccc1,-,-,14.6µM,-,-,.
Nc1nn(-c2ccccc2)c(N)c1N=Nc1ccccc1F,0.95µM,0.45µM,?,?,0.56µM,3.5µM
COc1ccc(Nc2nc(-c3cccnc3)cs2)c(OC)c1,21.3µM,?,?,-,3.55µM,.
SMILES,FLuc counter,Rab9 promoter act,ELG1 repair inh,ELG1 genotox,NPC1 prom act,SMN2 splice enh
c1csc(-c2noc(COc3ccc4c(c3)CCCC4)n2)c1,10.7µM,2.82µM,?,18.4µM,3.98µM,12.6µM
COc1ccc(/C=C2\SC(=S)N(c3cccnc3)C2=O)cc1,-,-,-,-,-,.
COC(=O)N/N=C(\C)c1ccco1,-,-,-,-,-,-
O=S(=O)(CC(c1ccccc1)N1CCCCC1)c1ccc(Cl)cc1 (stereo unspecified),-,-,-,-,-,.
O=C(CSc1nncs1)NC(=O)Nc1ccc2c(c1)OCCO2,15µM,3.5µM,?,?,?,.
CCOC(=O)C1CCN(c2ccc(-c3cccs3)nn2)CC1,0.757µM,-,?,?,-,.
O=C(c1cc(S(=O)(=O)N2CCN(c3ccccc3)CC2)ccc1Cl)N1CCCCCCC1,-,-,-,-,-,.
Cc1cc(C)c2c(=O)cc(C(=O)Nc3ccc(S(=O)(=O)Nc4onc(C)c4C)cc3)oc2c1,?,.,.,.,.,-
COc1ccc(CNC(=O)C(=O)NCC(c2ccco2)S(=O)(=O)c2cccs2)cc1 (stereo unspecified),-,.,.,.,.,.
COCCNC(=O)CCc1c(C)nc2nc(-c3cc(OC)cc(OC)c3)nn2c1C,-,-,?,-,-,-
CCCCn1c(SCC(=O)N2CCCC2)nc2cc(S(N)(=O)=O)ccc21,-,-,-,-,-,-
COc1ccc(/C(N)=N/OC(=O)c2cccc([N+](=O)[O-])c2C)cc1,17µM,-,?,?,-,-
CC(C)CC(=O)Nc1ccc(S(=O)(=O)Nc2nccs2)cc1,-,-,-,-,-,.
Cc1ccc(C(=O)Nc2ccc3c(c2)OCO3)cc1S(=O)(=O)N1CCOCC1,?,-,?,-,?,.
O=C(NC(=Nc1nc2ccccc2o1)NC(=O)c1ccccc1)c1ccccc1,-,?,?,?,-,?
Brc1ccc(N=NNc2ccccc2)cc1,6µM,?,?,?,?,.
COc1ccc(NC(=O)Cn2nnc(-c3nc(-c4ccncc4)no3)c2N)cc1OC,-,.,.,.,.,.
COc1ccc(-c2cc(OC)c3ccccc3n2)cc1,19µM,-,-,-,-,-
CC(Sc1nc2ccccc2c(=O)n1C)C(=O)Nc1ccc2c(c1)OCCO2 (stereo unspecified),-,-,-,-,-,.
CCOC(=O)N1CCC(NC(=O)C2CCN(C(=O)c3cc4sccc4n3CC)CC2)CC1,-,-,23µM,-,-,.
CCc1ccc(/C=N/NC(=O)Cc2cccn2C)cc1,24µM,?,?,-,?,.
CN1C(C(=O)NC(C)(C)C)=CC(c2ccc3c(c2)OCO3)=NS1(=O)=O,-,.,.,.,.,.
CCCOC(=O)NC1CCS(=O)(=O)C1 (stereo unspecified),-,-,-,-,-,-
Cc1ccc(F)c(Cn2cnc3c(cnn3C(C)(C)C)c2=O)c1Cl,?,-,?,-,-,.
COc1ccc(-c2nc3ccccc3s2)cc1NC(=O)c1cccc([N+](=O)[O-])c1C,3.4µM,.,.,.,.,11µM
CCCNC(=O)c1ccc2c(c1)nc1n2CCCCC1,16.9µM,.,.,.,.,.
Cc1c(C(=O)Nc2cc(S(=O)(=O)N3CCOCC3)ccc2N2CCOCC2)oc2ccccc12,-,-,16µM,-,-,-
Cc1ccc2oc3c(c(=O)c2c1)C(c1cccc(Cl)c1)N(CCCN1CCOCC1)C3=O (stereo unspecified),-,-,10µM,-,-,-
CCOC(=O)CCCCCC(=O)Nc1ccc2c(c1)CC(=O)N([C@H](C)CO)C[C@@H](C)[C@H](CN(C)Cc1ccc3c(c1)OCO3)O2,.,.,-,-,.,.
